# From PubChem
# DUSP3 inh = VHR1 phosphatase inhibitors, primary screen, biochemical, absorbance, uHTS. actives 0.52% (n = 290,000). AID 1654, 2009. Dual specificity protein phosphatase 3 (Homo sapiens), P51452. recombinant VHR phosphatase, pNPP absorbance. inhibition, % at 13.3 µM; in the data active = inhibition above about 50%
# CCHF vOTU inh = CCHFV vOTU protease inhibitors, primary screen, biochemical, Pep-AMC substrate, fluorescence; Crimean-Congo hemorrhagic fever virus L polyprotein viral ovarian tumor (vOTU) protease …; inhibition, % at 11.5 µM; actives 0.55% (n = 370,000); in the data active = inhibition above about 30%; also: 0% = vehicle wells with enzyme and 100% = no enzyme wells
# RecA intein inh = Mtb RecA intein splicing inhibitors, primary screen, biochemical, fluorescence, HTS; Protein RecA (Mycobacterium tuberculosis (strain ATCC 25618 / H37Rv)), P9WHJ3; cell-free RecA intein splicing; inhibition, % (no concentration beside the values); actives 0.75% (n = 290,000); in the data active = inhibition above about 30%;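 also: 0% = vehicle wells and 100% = reference inhibitor control wells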
# SSB-PriA inh = inhibitors of Klebsiella pneumoniae PriA binding to SSB C-terminal tail, primary screen, biochemical, AlphaScreen. PriA–SSB C-terminal tail interaction (Klebsiella pneumoniae). AlphaScreen SSBct-PriA binding, biotinylated peptide. inhibition, % at 33 µM. actives 0.6% (n = 430,000); in the data active = inhibition mostly above about 37%, no sharp cut-off; inactive = mostly below about 20%;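 also: plate controls were negative control peptide for no effect and reference peptide for full effect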
# 3CLpro inhibitor = SARS-CoV 3CLpro protease inhibitors, primary screen, biochemical, quenched FRET | recombinant SARS-CoV 3CLpro, quenched FRET peptide cleavage | inhibition, % at 6 µM | actives 0.14% (n = 290,000) | AID 1706, 2009; in the data active = inhibition above about 12%
# GFP chromophore = counter-screen: blocks GFP chromophore formation, dose response, counter-screen, biochemical, fluorescence, homogeneous. shares compounds with RecA intein inh. cell-free GFP chromophore formation. EC50, µM. actives 83% (n = 2,100). AID 434968, 2010; call rule not given here
# * = called active by the depositor; / = not tested or not shown. In the library only some 1.7% were active in any assay of this set; here they are far more common.
SMILES,DUSP3 inh,CCHF vOTU inh,RecA intein inh,SSB-PriA inh,3CLpro inhibitor,GFP chromophore
CC(C)=CCC/C(C)=C/CC/C(C)=C/CC/C(C)=C/CC1=C(C)C(=O)c2ccccc2C1=O,-1.2,3.0,25.7,2.5,/,/
CCOC(=O)N1CC=C2C(C#N)=C(N)C(C#N)(C#N)[C@H](c3cccs3)C2C1 (stereo partly drawn),31.2,-0.7,10.6,-4.6,-2.6,/
COc1ccc(C2(c3ccc(OC)cc3)NC(=O)N(CC(=O)Nc3ccc(C(=O)N(C)C)cc3)C2=O)cc1,14.5,1.7,-2.3,14.3,6.7,/
Clc1ccc(Sc2oc(/C=N/n3cnnc3)cc2Br)cc1,-7.7,0.2,62.5*,/,2.2,22.4*
CN(C)CCCNC(=O)C[C@H]1C[C@H](C(=O)N2CCCCC2)[C@@]2(C)c3[nH]c4cc(-c5ccco5)ccc4c3CCN2C1=O,/,-19.7,/,10.5,/,/
CC(C)c1nnc(NC(=O)CCC(=O)NCc2ccccc2Cl)s1,1.8,3.1,-0.2,0.9,-4.4,/
Nc1ccc(N=Nc2ccccc2)c2ccccc12,40.2,5.6,24.1,25.9,0.1,/
COc1ccc(-c2cc(=O)n(CC(=O)NCc3cccnc3)cn2)cc1,/,/,/,-20.0,/,/
COC(=O)c1ccccc1NC1=C/C(=N\S(=O)(=O)c2cccs2)c2ccccc2C1=O,13.3,9.2,80.6*,/,4.5,0.0998*
Cc1cc2cc(CNC(=S)Nc3ccccc3)ccc2n1C,/,/,/,66.4,/,/
CCOCCn1c(=NC(=O)c2cc3ccccc3cc2OC)sc2cc(Br)ccc21,/,/,/,6.0,/,/
C/C(=N\NC(=O)CC#N)c1cc2ccccc2oc1=O,-0.8,-1.5,86.2*,/,-4.2,12.9*
C[C@H](O)CN1CCN(C(=O)NCc2ccc(Cl)cc2)CC1,/,/,/,-3.0,/,/
CCc1ccc(OCC(=O)Oc2ccc(C(=O)c3ccccc3)cc2)cc1,/,/,/,-4.0,/,/
Fc1ccc(Nc2nc(NCc3ccco3)c3ccccc3n2)cc1,-18.2,14.3,48.8*,14.0,3.6,18.3*
CCCCc1cc(=O)oc2c(C)c(OCC(=O)N3CCCC3)ccc12,18.5,-13.4,0.8,-6.0,2.0,/
O=C1C(Cl)=C(N2CCCCC2)C(=O)N1c1ccccc1,13.0,-2.7,40.9*,-40.4,-2.9,8.78*
O=c1[nH]c2ccc(Cl)cc2c(-c2ccccc2)c1SC(=S)N1CCCCC1,32.9,14.2,39.7*,7.6,1.0,>38
COC(=O)c1sc(N)c(C(=O)OC)c1Cn1ncc(Cl)c(Cl)c1=O,-9.1,3.1,31.5*,-4.7,-0.9,1.6*
Cc1cc(-c2ccc(S(=O)(=O)NCc3ccc(F)cc3)cc2)on1,8.0,4.3,-1.4,-2.9,-3.3,/
CNc1nn(CC(=O)Nc2ccc(C)c(Cl)c2)c(N)c1-c1nc(-c2ccc(Cl)cc2)no1,/,/,/,0.0,/,/
O=C1NCCCC2c3c(cc(Br)c(O)c3Br)OC12N1CCCCC1 (stereo not drawn),21.8,8.6,37.6*,14.7,1.2,5.45*
Fc1ccc(Nc2nc(Oc3ccccc3F)nc(N3CCCC3)n2)cc1,26.9,-6.8,8.1,-0.1,-1.5,11.8*
O=C(c1ccc2nc(Cc3cccc(Cl)c3)oc2c1)N1CCC(O)CC1,-5.4,-1.6,41.8*,-10.7,-3.3,>38
CC(=O)Nc1ccc(S(=O)(=O)NCc2ccc3[nH]c(C)cc3c2)cc1,-1.9,0.6,-1.1,37.9,-1.3,/
SMILES,DUSP3 inh,CCHF vOTU inh,RecA intein inh,SSB-PriA inh,3CLpro inhibitor,GFP chromophore
Cc1ccc2nc(/C(C#N)=C\c3ccc([N+](=O)[O-])o3)[nH]c2c1,23.5,-0.8,34.1*,-5.1,2.9,8.37*
O=C1CC(CSc2ccc(Cl)cc2)=NN1,13.8,-1.3,90.9*,5.9,0.5,8.78*
O=C(CN1CCN(S(=O)(=O)c2ccc(Cl)cc2)CC1)Nc1ccc2c(c1)OCO2,18.6,6.0,47.3*,5.6,3.2,>38
O=C(Nc1nnc(SCc2ccc(F)cc2)s1)c1csnn1,/,/,/,22.0,/,/
O=S(=O)(NCC1CCN(Cc2ccco2)CC1)c1cc(F)ccc1F,/,/,/,-5.0,/,/
CCOc1ccc(Cl)cc1C(c1c(C)[nH][nH]c1=O)c1c(C)[nH][nH]c1=O,-9.2,3.8,97.4*,-7.7,-0.6,0.916*
CC(C)Cn1c(N)c(S(=O)(=O)c2cccs2)c2nc3ccccc3nc21,4.0,-148.8,46.9*,-9.6,-1.5,28.8*
NS(=O)(=O)c1ccc(N=Nc2ccc(O)c3ncccc23)cc1,-12.8,28.2,6.7,-13.3,0.9,/
O=S(=O)(Cc1ccccc1F)NCC(c1ccsc1)N1CCOCC1 (stereo not drawn),/,/,/,9.0,/,/
O=C(NCc1ccccc1F)c1cn(-c2cc(N3CCCCC3)ncn2)cn1,/,/,/,-12.0,/,/
